Source: PubChem BioAssay (NCI)
The panel holds about 83,000 compounds, 20% with a hit somewhere; the sample as a whole holds those more often.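 Cells were grown in 96-well plates and exposed to the test compound at a single concentration for 48 hours; results are reported as percent growth, with values below 10 considered active.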 Calls of active or inactive are those of the source.

What was measured:
Assay in all cases: NCI-60 one-dose screen, 48 h (100 = growth as untreated, 0 = no growth, -100 = all killed)
Settings in all cases: 10 µM unless noted
[1] = system: SR leukemia
[2] = system: RPMI-8226 leukemia
[3] = system: OVCAR-8 ovarian
[4] = system: OVCAR-5 ovarian
[5] = system: OVCAR-4 ovarian
[6] = system: SK-OV-3 ovarian
[7] = system: IGROV1 ovarian
[8] = system: OVCAR-3 ovarian
[9] = system: HS 578T breast
[10] = system: NCI/ADR-RES ovarian
[11] = system: T-47D breast
[12] = system: BT-549 breast
[13] = system: MDA-MB-435 melanoma
[14] = system: SW-620 colon
[15] = system: MCF7 breast
[16] = system: HCT-116 colon
[17] = system: HCC-2998 colon
[18] = system: KM12 colon

Measured: growth

CCN(CC)CCN1C(=O)c2c(c(C)c3c(oc4cc(O)ccc43)c2C)C1=O
active: [1] -25.3% | [2] -36.3% | [3] -62.6% | [4] -38.5% | [5] -34.4% | [8] -88% | [14] -50.2% | [15] 3.63% | [16] -85% | [18] -80.1%
inactive: [6] 108% | [7] 91.9% | [9] 87.7% | [10] 78% | [11] 89.5% | [12] 86.7% | [13] 72.9% | [17] 92%

O=C(O)c1ccc2c(c1Cl)C(=O)c1ccccc1C2=O
inactive: [1] 70.7% | [2] 104% | [3] 118% | [4] 102% | [5] 81.3% | [6] 102% | [7] 167% | [8] 99.5% | [9] 123% | [10] 97.5% | [11] 101% | [12] 116% | [13] 78.3% | [14] 107% | [15] 94% | [16] 93.2% | [17] 104% | [18] 107%

COC(=O)[C@]12CC[C@@H](C)[C@H](C)[C@@H]1C1=CC[C@@H]3[C@@]4(C)C(C=O)=C[C@@](C)(COC(=O)c5ccco5)[C@@H]4C(=O)C[C@@]3(C)[C@]1(C)CC2
inactive: [1] 32.5% | [2] 14.6% | [3] 24.8% | [4] 59.4% | [5] 29.8% | [6] 33.7% | [7] 51.8% | [8] 40.4% | [9] 65.3% | [10] 28.4% | [12] 12.9% | [14] 31.4% | [15] 20.4% | [16] 12.6% | [17] 38.9% | [18] 23.1%
active: [11] 0.38% | [13] -10.1%

COc1ccc(-c2nc3c(c(=O)n2C(C)=O)C(c2ccc(Cl)cc2)c2sc4c(Cl)cccc4c2O3)cc1 (stereo not given)
active: [1] -11.7% | [2] 2.22% | [3] -23% | [4] -13.8% | [6] -22.6% | [8] -71.4% | [9] -15.6% | [10] -4.4% | [12] -26.9% | [13] 0.072% | [14] -17.5% | [15] 4.61% | [16] -58.6% | [17] -34.5% | [18] -8.16%
inactive: [5] 24.4% | [7] 12.5% | [11] 11.9%

O=C(NCCCNc1cc(-c2cn(-c3ccccc3)nc2-c2cccc(O)c2)ccn1)c1cccc(O)c1
active: [1] -9.11% | [11] 8.13%
inactive: [2] 45.2% | [3] 40.9% | [4] 107% | [5] 67.8% | [6] 69.3% | [7] 84.5% | [8] 58.3% | [9] 34.2% | [10] 95% | [12] 37.5% | [13] 32.1% | [14] 51% | [15] 47.3% | [16] 47.3% | [17] 64.8% | [18] 45.3%

CCC(CO)Nc1nc2ccc(Cl)cc2c2ccccc12 (stereo not given)
inactive: [1] 26.9% | [2] 66.6% | [3] 75.1% | [4] 66.9% | [5] 71.3% | [6] 70.7% | [7] 58.1% | [8] 62.8% | [9] 29.5% | [10] 62.4% | [11] 59.5% | [12] 70.6% | [13] 58% | [14] 79.7% | [15] 72.7% | [16] 71.5% | [17] 54.9% | [18] 45.7%

CC1(c2ccccc2)NC(=O)N(NC(=O)CSc2nc(-c3cccs3)nc3ccccc23)C1=O (stereo not given)
inactive: [1] 67% | [2] 72.9% | [3] 82.4% | [4] 76.7% | [5] 106% | [6] 124% | [7] 88.6% | [8] 95.9% | [9] 101% | [10] 87.9% | [11] 95.9% | [12] 110% | [13] 103% | [14] 109% | [15] 106% | [16] 93.6% | [17] 98.4% | [18] 103%

COc1ccc2occ(C3=C(c4c[nH]c5ccccc45)C(=O)N(O)C3=O)c2c1
inactive: [1] 57.2% | [2] 66.7% | [3] 90.5% | [4] 104% | [5] 112% | [6] 88.7% | [7] 91.3% | [8] 98.9% | [9] 95.7% | [10] 99.1% | [11] 76.1% | [12] 84.2% | [13] 96.3% | [14] 89.2% | [15] 82.5% | [16] 90.7% | [17] 112% | [18] 91.1%

CC1(C)OC2C(CO[Si](C)(C)C(C)(C)C)OC(n3c(I)c(C#C[Si](C)(C)C)c(=O)[nH]c3=O)C2O1 (stereo not given)
inactive: [1] 63.6% | [3] 88.6% | [4] 92.6% | [6] 111% | [7] 96.7% | [10] 82.7% | [11] 96.2% | [12] 118% | [13] 83% | [15] 106% | [16] 71% | [18] 107%
active: [2] -12.2% | [5] -68.4% | [8] -41.1% | [9] 3.19% | [14] -43% | [17] -51%

CCN(CC)CCCCCCNc1cc(OC)c(Cl)c2cccnc12
inactive: [1] 42.2% | [2] 75.3% | [3] 84.9% | [4] 83% | [5] 73.6% | [6] 92.5% | [7] 86.6% | [8] 66.9% | [9] 58.8% | [10] 79.3% | [11] 81.4% | [12] 93.5% | [13] 14.7% | [14] 81.2% | [15] 66.7% | [16] 70.8% | [17] 82.1% | [18] 76.9%

CCOc1ccccc1-c1cc(-c2cccs2)c(C#N)c(=O)[nH]1
inactive: [1] 77.4% | [2] 91.2% | [3] 95% | [4] 94.6% | [5] 39.2% | [6] 98.7% | [7] 66.7% | [8] 99.7% | [9] 76.6% | [10] 76.7% | [11] 26.7% | [12] 85.6% | [13] 31.2% | [14] 80.9% | [15] 37.1% | [16] 92.3% | [17] 92.2% | [18] 83.9%

O=C(NCCCNc1cc(-c2cn(-c3ccccc3)nc2-c2cccc(O)c2)ccn1)c1ccccc1
active: [1] -25.8% | [2] -7.45% | [9] -6.38% | [11] -13.8% | [13] -10.5% | [14] -32.4% | [17] -26.1%
inactive: [3] 27.5% | [4] 63.3% | [5] 38.1% | [6] 37.7% | [7] 50.8% | [8] 45.8% | [10] 25.8% | [12] 10.3% | [15] 23% | [16] 24.8% | [18] 20.2%

COC(=O)[C@]12CC[C@@H](C)[C@H](C)[C@@H]1C1=CC[C@@H]3[C@@]4(C)C(C=O)=C[C@@](C)(COC(=O)/C=C/c5ccccc5)[C@@H]4[C@H](O)C[C@@]3(C)[C@]1(C)CC2
inactive: [5] 21.4% | [6] 18.6% | [7] 23.9% | [10] 17.9% | [15] 10.6%
active: [1] -6.65% | [2] 1.62% | [3] 9.9% | [4] 7.64% | [8] -75.9% | [9] -8.26% | [11] -6.88% | [12] -7.43% | [13] -6.08% | [14] 5.68% | [16] -72.5% | [17] -29.9% | [18] 6.25%

O=C(N/N=C/c1ccncc1)c1ccc(C(F)(F)F)nc1Nc1cccc(C(F)(F)F)c1
inactive: [4] 24.7% | [6] 32.1% | [9] 44.4% | [11] 25.6% | [12] 23.8% | [13] 36.4% | [14] 14.8% | [16] 11.1% | [18] 20.9%
active: [1] 2.02% | [2] -64.1% | [3] -4.88% | [5] -0.699% | [7] -35.9% | [8] 1.03% | [10] -10.7% | [15] -14.5% | [17] -40.3%

O=C(Nc1cccc(Cl)c1)c1cc(N=Nc2ccc([N+](=O)[O-])cc2Cl)ccc1O
inactive: [1] 20.7% | [3] 15.6% | [4] 112% | [5] 59.9% | [6] 93.1% | [7] 22.9% | [8] 85% | [9] 54% | [10] 67.6% | [11] 53.6% | [12] 81% | [13] 90.5% | [14] 86.1% | [15] 32% | [16] 52.9% | [17] 45.8% | [18] 93.7%
active: [2] 3.54%
